# Laboratory results from the supplement of paper PMC8728848.
# The full list was thinned out, with the strongest signals kept by preference.
# How the values were obtained:
# Experiment in all cases: glycan array binding signal (z-score within array); higher = stronger binding
# Conditions in all cases: glycan notation: IUPAC condensed, linker removed
# [1] = target: Fuc(a1-2)Gal(b1-4)GlcNAc(b1-3)Gal(b1-4)GlcNAc(b1-2)Man(a1-3)[Fuc(a1-2)Gal(b1-4)GlcNAc(b1-3)Gal(b1-4)GlcNAc(b1-2)Man(a1-6)]Man(b1-4)GlcNAc(b1-4)GlcNAc
# Method in brief: (§1)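 The binding signal is a Z-score computed within each array and averaged over linkers. Arrays of the same protein sequence at different concentrations or buffers were also averaged together. Data originate from 3228 arrays in the Consortium for Functional Glycomics database, kept only where the protein sequence was available.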
# [2] = target: Fuc(a1-2)[Gal(a1-3)]Gal(b1-4)GlcNAc
# Method in brief: as §1
# [3] = target: Fuc(a1-2)[Gal(a1-3)]Gal(b1-4)GlcNAc(b1-2)Man
# Method in brief: as §1
# [4] = target: Fuc(a1-2)[Gal(a1-3)]Gal(b1-4)GlcNAc(b1-6)GalNAc
# Method in brief: as §1
# [5] = target: Fuc(a1-2)[Gal(a1-3)]Gal(b1-4)[Fuc(a1-3)]GlcNAc(b1-3)GalNAc
# Method in brief: as §1
# [6] = target: Fuc(a1-2)[GalNAc(a1-3)]Gal(b1-4)GlcNAc(b1-2)Man(a1-3)[Fuc(a1-2)[GalNAc(a1-3)]Gal(b1-4)GlcNAc(b1-2)Man(a1-6)]Man(b1-4)GlcNAc(b1-4)[Fuc(a1-6)]GlcNAc
# Method in brief: as §1
# [7] = target: Fuc(a1-3)[Gal(b1-4)]GlcNAc(b1-3)Gal(b1-4)[Fuc(a1-3)]GlcNAc(b1-3)Gal(b1-4)[Fuc(a1-3)]GlcNAc
# Method in brief: as §1
# [8] = target: Fuc(a1-3)[Gal(b1-4)]GlcNAc6S
# Method in brief: as §1
# [9] = target: Fuc(a1-3)[Gal3S(b1-4)]GlcNAc6S
# Method in brief: as §1
# Fuc(a1-4)GlcNAc = target: Fuc(a1-4)GlcNAc
# Method in brief: as §1
# Gal(a1-3)Gal = target: Gal(a1-3)Gal
# Method in brief: as §1
# Gal(b1-3)GalNAc = target: Gal(b1-3)GalNAc
# Method in brief: as §1
# [10] = target: Gal(b1-3)GlcNAc(b1-2)Man(a1-3)[Gal(b1-3)GlcNAc(b1-2)Man(a1-6)]Man(b1-4)GlcNAc(b1-4)GlcNAc
# Method in brief: as §1
# [11] = target: Gal(b1-3)GlcNAc(b1-3)Gal(b1-4)GlcNAc(b1-3)Gal(b1-4)GlcNAc(b1-2)[Gal(b1-3)GlcNAc(b1-3)Gal(b1-4)GlcNAc(b1-3)Gal(b1-4)GlcNAc(b1-6)]Man(a1-6)[Gal(b1-3)GlcNAc(b1-3)Gal(b1-4)GlcNAc(b1-3)Gal(b1-4)GlcNAc(b1-2)Man(a1-3)]Man(b1-4)GlcNAc(b1-4)[Fuc(a1-6)]GlcNAc
# Method in brief: as §1
# [12] = target: Gal(b1-3)[Fuc(a1-4)]GlcNAc(b1-2)Man
# Method in brief: as §1
# [13] = target: Gal(b1-3)[Fuc(a1-4)]GlcNAc(b1-3)Gal(b1-3)[Fuc(a1-4)]GlcNAc
# Method in brief: as §1
# Gal(b1-4)Gal = target: Gal(b1-4)Gal
# Method in brief: as §1
# [14] = target: Gal(b1-4)GlcNAc(b1-2)[Gal(b1-4)GlcNAc(b1-6)]Man(a1-6)[GlcNAc(b1-4)][Gal(b1-4)GlcNAc(b1-2)[Gal(b1-4)GlcNAc(b1-4)]Man(a1-3)]Man(b1-4)GlcNAc(b1-4)[Fuc(a1-6)]GlcNAc
# Method in brief: as §1
# [15] = target: Gal(b1-4)GlcNAc(b1-3)Gal(b1-4)GlcNAc(b1-2)[Gal(b1-4)GlcNAc(b1-3)Gal(b1-4)GlcNAc(b1-6)]Man(a1-6)[Gal(b1-4)GlcNAc(b1-3)Gal(b1-4)GlcNAc(b1-2)Man(a1-3)]Man(b1-4)GlcNAc(b1-4)GlcNAc
# Method in brief: as §1
# [16] = target: Gal(b1-4)GlcNAc(b1-3)Gal(b1-4)GlcNAc(b1-3)GalNAc
# Method in brief: as §1
# [17] = target: Gal(b1-4)GlcNAc(b1-3)Gal(b1-4)GlcNAc(b1-3)[Gal(b1-4)GlcNAc(b1-3)Gal(b1-4)GlcNAc(b1-6)]GalNAc
# Method in brief: as §1
# [18] = target: Gal(b1-4)GlcNAc(b1-3)Gal(b1-4)[Fuc(a1-3)]GlcNAc(b1-3)Gal(b1-4)[Fuc(a1-3)]GlcNAc
# Method in brief: as §1
# [19] = target: Gal(b1-4)GlcNAc(b1-3)[Gal(b1-4)GlcNAc(b1-6)]Gal(b1-4)GlcNAc
# Method in brief: as §1
# [20] = target: Gal(b1-4)GlcNAc(b1-3)[GlcNAc(b1-6)]Gal(b1-4)GlcNAc
# Method in brief: as §1
# Gal3S(b1-4)Glc6S = target: Gal3S(b1-4)Glc6S
# Method in brief: as §1
# [21] = target: GalNAc(b1-4)GlcNAc(b1-2)Man
# Method in brief: as §1
# GalNAc(b1-4)GlcNAc6S = target: GalNAc(b1-4)GlcNAc6S
# Method in brief: as §1
# GlcA(b1-3)GlcNAc = target: GlcA(b1-3)GlcNAc
# Method in brief: as §1
# [22] = target: GlcNAc(a1-3)Gal(b1-4)GlcNAc
# Method in brief: as §1
# [23] = target: GlcNAc(b1-2)[GlcNAc(b1-6)]Man(a1-6)[GlcNAc(b1-4)][GlcNAc(b1-2)Man(a1-3)]Man(b1-4)GlcNAc(b1-4)GlcNAc
# Method in brief: as §1
# GlcNAc(b1-3)Man = target: GlcNAc(b1-3)Man
# Method in brief: as §1
# Kdn(a2-3)Gal(b1-3)GlcNAc = target: Kdn(a2-3)Gal(b1-3)GlcNAc
# Method in brief: as §1
# [24] = target: Man(a1-2)Man(a1-2)Man(a1-3)Man
# Method in brief: as §1
# [25] = target: Man(a1-2)Man(a1-6)[Man(a1-3)]Man(a1-6)[Man(a1-2)Man(a1-2)Man(a1-3)]Man
# Method in brief: as §1
# Man(a1-3)[Man(a1-6)]Man = target: Man(a1-3)[Man(a1-6)]Man
# Method in brief: as §1
# [26] = target: Man(a1-3)[Man(a1-6)]Man(b1-4)GlcNAc(b1-4)GlcNAc
# Method in brief: as §1
# Man(b1-4)GlcNAc = target: Man(b1-4)GlcNAc
# Method in brief: as §1
# [27] = target: Neu5Ac(a2-3)Gal(b1-3)GalNAc6S
# Method in brief: as §1
# [28] = target: Neu5Ac(a2-3)Gal(b1-3)GlcNAc
# Method in brief: as §1
# Neu5Ac(a2-3)Gal(b1-4)Glc = target: Neu5Ac(a2-3)Gal(b1-4)Glc
# Method in brief: as §1
# [29] = target: Neu5Ac(a2-3)Gal(b1-4)GlcNAc(b1-2)Man
# Method in brief: as §1
# [30] = target: Neu5Ac(a2-3)Gal(b1-4)GlcNAc(b1-3)Gal(b1-4)GlcNAc(b1-3)[Neu5Ac(a2-3)Gal(b1-4)GlcNAc(b1-3)Gal(b1-4)GlcNAc(b1-6)]GalNAc
# Method in brief: as §1
# [31] = target: Neu5Ac(a2-3)Gal(b1-4)GlcNAc(b1-6)[Gal(b1-3)]GalNAc
# Method in brief: as §1
# [32] = target: Neu5Ac(a2-3)Gal(b1-4)[Fuc(a1-3)]GlcNAc(b1-2)Man
# Method in brief: as §1
# [33] = target: Neu5Ac(a2-3)Gal(b1-4)[Fuc(a1-3)]GlcNAc(b1-6)[Neu5Ac(a2-3)Gal(b1-3)]GalNAc
# Method in brief: as §1
# [34] = target: Neu5Ac(a2-3)GalNAc(b1-4)GlcNAc
# Method in brief: as §1
# [35] = target: Neu5Ac(a2-3)[Neu5Ac(a2-6)]GalNAc
# Method in brief: as §1
# [36] = target: Neu5Ac(a2-6)GlcNAc(b1-4)GlcNAc
# Method in brief: as §1
# Neu5Ac(a2-8)Neu5Ac = target: Neu5Ac(a2-8)Neu5Ac
# Method in brief: as §1
# [37] = target: Neu5Ac9Ac(a2-3)Gal(b1-4)GlcNAc
# Method in brief: as §1
# [38] = target: Neu5Gc(a2-8)Neu5Gc(a2-3)Gal(b1-4)GlcNAc
# Method in brief: as §1
binder,measurement,setting,value
Mermaid3 (Stilbonema majum) (protein) MGSSHHHHHHSSGLVPRGSHMAASGWLRSPQGTVVKLYRRSLSWSKADEFCKDVDGRLVVDRTADMHLFLIKNVLKEKKSRVWVGLRRTASHSRTWIWSDGTRQNEGDLDANLWLRDEPNDAAGEEECALFMYSPWEKAWGLNDYLCRGGCRNYQFICEKWIR,glycan array binding signal (z-score),[1],0.368
same,glycan array binding signal (z-score),[2],-0.174
same,glycan array binding signal (z-score),[3],-0.175
same,glycan array binding signal (z-score),[4],-0.383
same,glycan array binding signal (z-score),[5],-0.592
same,glycan array binding signal (z-score),[6],0.166
same,glycan array binding signal (z-score),[7],-0.463
same,glycan array binding signal (z-score),[8],3.67
same,glycan array binding signal (z-score),[9],-0.521
same,glycan array binding signal (z-score),Fuc(a1-4)GlcNAc,1.39
same,glycan array binding signal (z-score),Gal(a1-3)Gal,-0.579
same,glycan array binding signal (z-score),Gal(b1-3)GalNAc,0.892
same,glycan array binding signal (z-score),[10],-0.627
same,glycan array binding signal (z-score),[11],5.6
same,glycan array binding signal (z-score),[12],0.676
same,glycan array binding signal (z-score),[13],-0.634
same,glycan array binding signal (z-score),Gal(b1-4)Gal,6.72
same,glycan array binding signal (z-score),[14],-0.562
same,glycan array binding signal (z-score),[15],3.51
same,glycan array binding signal (z-score),[16],-0.185
same,glycan array binding signal (z-score),[17],-0.118
same,glycan array binding signal (z-score),[18],-0.554
same,glycan array binding signal (z-score),[19],-0.074
same,glycan array binding signal (z-score),[20],4.93
same,glycan array binding signal (z-score),Gal3S(b1-4)Glc6S,-0.077
same,glycan array binding signal (z-score),[21],-0.708
same,glycan array binding signal (z-score),GalNAc(b1-4)GlcNAc6S,3.6
same,glycan array binding signal (z-score),GlcA(b1-3)GlcNAc,1.68
same,glycan array binding signal (z-score),[22],1.05
same,glycan array binding signal (z-score),[23],-0.397
same,glycan array binding signal (z-score),GlcNAc(b1-3)Man,5.11
same,glycan array binding signal (z-score),Kdn(a2-3)Gal(b1-3)GlcNAc,-0.708
same,glycan array binding signal (z-score),[24],-0.704
same,glycan array binding signal (z-score),[25],-0.681
same,glycan array binding signal (z-score),Man(a1-3)[Man(a1-6)]Man,0.678
same,glycan array binding signal (z-score),[26],-0.62
same,glycan array binding signal (z-score),Man(b1-4)GlcNAc,4.76
same,glycan array binding signal (z-score),[27],-0.112
same,glycan array binding signal (z-score),[28],-0.277
same,glycan array binding signal (z-score),Neu5Ac(a2-3)Gal(b1-4)Glc,0.506
same,glycan array binding signal (z-score),[29],4.26
same,glycan array binding signal (z-score),[30],-0.289
same,glycan array binding signal (z-score),[31],4.77
same,glycan array binding signal (z-score),[32],-0.553
same,glycan array binding signal (z-score),[33],-0.153
same,glycan array binding signal (z-score),[34],0.426
same,glycan array binding signal (z-score),[35],4.44
same,glycan array binding signal (z-score),[36],-0.709
same,glycan array binding signal (z-score),Neu5Ac(a2-8)Neu5Ac,-0.57
same,glycan array binding signal (z-score),[37],-0.2
same,glycan array binding signal (z-score),[38],-0.787
